# Reference: PubChem BioAssay (NCI)
# The panel holds about 83,000 compounds, 20% with a hit somewhere; the sample as a whole holds those more often.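 Testing used 96-well plates and a 48-hour single-concentration exposure. Example: -40 means 40% of the starting cells died.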 A number with no mark means an inactive call. Active and inactive are the calls of the source. How the source made its calls: active means growth percent below 10; inactive means the rest.
# What was measured:
# Test in all cases: NCI-60 one-dose screen, 48 h (100 = growth as untreated, 0 = no growth, -100 = all killed)
# Conditions in all cases: 10 µM
# DU-145 prostate = test system: DU-145 prostate
# K-562 leukemia = test system: K-562 leukemia
# MALME-3M melanoma = test system: MALME-3M melanoma
# MDA-MB-231 breast = test system: MDA-MB-231 breast
# RXF 393 renal = test system: RXF 393 renal
# SF-268 CNS = test system: SF-268 CNS
# SF-295 CNS = test system: SF-295 CNS
# SF-539 CNS = test system: SF-539 CNS
# UACC-257 melanoma = test system: UACC-257 melanoma
# M14 melanoma = test system: M14 melanoma
Structure (SMILES),growth (DU-145 prostate),growth (K-562 leukemia),growth (MALME-3M melanoma),growth (MDA-MB-231 breast),growth (RXF 393 renal),growth (SF-268 CNS),growth (SF-295 CNS),growth (SF-539 CNS),growth (UACC-257 melanoma),growth (M14 melanoma)
COc1ccc(-c2nnc(SC/C(=N\O)c3ccccc3)o2)cc1,100%,94.2%,109%,92.3%,120%,95.8%,101%,92.7%,121%,104%
COc1ccc(S(=O)(=O)Nc2cc(/C=C\c3cc(OC)c(OC)c(OC)c3)ccc2OC)cc1,-12.8% (active),11.1%,50%,7.83% (active),16.4%,9.24% (active),13%,-13% (active),47.7%,8.41% (active)
Cc1ccc2oc(=O)cc(/C(=C3/C=CC=N3)c3ccc[nH]3)c2c1,0.492% (active),-0.946% (active),25.6%,-6.98% (active),-21.7% (active),12.7%,-23.9% (active),-33.6% (active),6.21% (active),-7.95% (active)
CCn1nc(-c2ccc(C(=O)OC)cc2)nc2c(=O)n(C)c(=O)nc1-2,77.6%,80.9%,29.1%,15.8%,13.9%,60.7%,36.8%,2.03% (active),105%,78.3%
Cc1ccc(-c2cc(C(=O)Nc3ccc(S(=O)(=O)N4CCCCC4)cc3)[nH]n2)c(O)c1,64.8%,17.9%,74%,56.1%,50.7%,69.9%,62.4%,48.8%,52%,62.2%
O=C1/C(=C/c2ccc(O)cc2O)N=C2SCCCN12,104%,92.5%,101%,104%,102%,96.9%,96.3%,93.7%,102%,100%
O=S(=O)(NC1c2ccccc2Oc2ccccc21)c1cc(Cl)ccc1Cl,113%,89.8%,102%,97.4%,93.1%,99.1%,101%,98.2%,102%,98.9%
CCCCn1c(=O)[nH]c2c(c1=O)C(c1ccc(Cl)cc1)c1c([nH]c(=O)n(CCCC)c1=O)N2,105%,105%,89.8%,106%,109%,99%,89.8%,101%,96.8%,96.6%
COc1cc(-c2nc3ccccc3[nH]2)ccc1OCc1nnc(-c2ccc(Br)cc2)o1,84.8%,57.3%,67.4%,76.2%,87%,96.8%,102%,110%,97%,91.9%
CC(C)c1ncc(CO)n1Cc1c(Cl)cccc1Cl,106%,92.3%,103%,115%,95.8%,96.5%,96.1%,98.7%,106%,109%
CC1=CSC2=NC(c3ccc(Cl)c(Cl)c3)=CC(c3ccc(Cl)cc3)N12 (stereo not given),20.5%,17%,-22.7% (active),-44% (active),-47.7% (active),14.7%,99.6%,-46.7% (active),18.7%,0.183% (active)
O=C(/C=C/c1ccc(Cl)cc1)c1ccc(Br)cc1,101%,97.5%,102%,102%,114%,102%,95.9%,94%,106%,100%
COc1ccc(C2=NNC(c3sc(Cl)nc3Cl)C2)cc1 (stereo not given),86.6%,7.31% (active),74.3%,67.3%,71.7%,73%,102%,110%,94%,59.7%
CCC(O)c1ccc(Br)cc1NC(=O)c1cccc(Cl)c1 (stereo not given),27.9%,8.78% (active),-3.37% (active),-1.69% (active),16.3%,18.7%,9.43% (active),2.67% (active),7.67% (active),0.116% (active)
COc1ccc(CCc2nc3cc(-c4c(C)noc4C)ccc3n2CCN2CCOCC2)cc1,80.1%,13.7%,-37.4% (active),81.7%,70.1%,50.4%,-35% (active),90.4%,12.9%,20.6%
O=C(CCl)N1c2ccccc2Sc2ccc3ccccc3c21,-90.8% (active),-0.331% (active),-43.4% (active),-72.5% (active),-33.4% (active),-59.4% (active),-2.09% (active),-60.9% (active),-36.6% (active),-52.1% (active)
Cc1ncc([N+](=O)[O-])n1CCOc1ccc(C(=O)/C=C/c2ccc(C(F)(F)F)cc2)cc1,56.4%,14%,81.8%,82.9%,64.1%,77.4%,73.8%,57.5%,82.9%,79.7%
COCCOC(=O)NC(=O)Nc1ccc(/C(=N/O)c2ccc(Cl)cc2)cc1,4.9% (active),6.7% (active),90%,12.8%,-13.1% (active),43.2%,-8.84% (active),1.64% (active),71.6%,3.73% (active)
CN1CCN(c2nc(-c3cccnc3)nc3sc4c(c23)CCCCCC4)CC1,98.9%,13.6%,106%,78.9%,79.4%,80.3%,75.6%,93.3%,102%,101%
COc1cc(-c2cc(-c3ccc(C)cc3)nc3nc(N)[nH]c(=O)c23)ccc1Oc1ccnc2cc(Cl)ccc12,87.7%,74.4%,104%,66.6%,77.8%,77.4%,101%,103%,90.1%,101%
COc1ccc2c(=O)cc(C(Cl)(Cl)Cl)oc2c1,0.575% (active),-12.7% (active),-87.5% (active),-31.1% (active),-72.1% (active),-36.4% (active),-31.1% (active),-27.4% (active),-48.9% (active),-67.1% (active)
NC1CCC(Nc2nc(NCc3cc(Cl)ccc3O)c3ncn(C4CCCC4)c3n2)CC1 (stereo not given),0.994% (active),-23.3% (active),-65.5% (active),-16.7% (active),-58.9% (active),-23.1% (active),-5.72% (active),-62.4% (active),-58.9% (active),-71.6% (active)
O=C1/C(=C/c2ccc(O)cc2)Cc2ccc(Cl)cc21,111%,81.8%,106%,61.5%,59.7%,95.9%,92.3%,82.6%,86%,82.5%
CCCCCC(CCC)COC(=O)c1ccc(OC)cc1 (stereo not given),109%,105%,97.4%,109%,115%,106%,102%,96.9%,90.8%,101%
NCCNc1ccc2cc(-c3nc4ccccc4[nH]3)c(=O)oc2c1,103%,81.3%,105%,66%,108%,92.3%,98.2%,94.2%,98.6%,104%
COc1ccc(C2CC(c3ccc(-c4ccccc4)cc3)=NN2c2ccc(S(N)(=O)=O)cc2)cc1 (stereo not given),83.2%,52.7%,95.8%,69.6%,73.3%,68%,86.5%,98.7%,82.7%,89.6%
COc1ccc(-c2oncc2-c2cc(OC)c3c(c2)OCO3)cc1,34.2%,13.8%,52.4%,54.1%,17.4%,50.2%,12.3%,-16% (active),45.1%,13.1%
CCCCCCCCCCCCCCCCn1cc[n+](C)c1,-100% (active),72.6%,-73.7% (active),-93.9% (active),-66.2% (active),-23% (active),-39.5% (active),-98.6% (active),-61.1% (active),-77.4% (active)
